Screen size: about 350,000 compounds; about 31,000 (8.9%) were called active. Another 15% or so got no clear call; they are omitted. The list comes from a sample in which actives are over-represented; it also holds similar structures and randomly drawn compounds. Values without a mark were called inactive. Calls come from the whole dose curve; as a rule, active = well fitted inhibition curve with a large enough effect; inconclusive = small, poorly fitted or top-dose-only effect; inactive = no such curve, though single readings can be large or run the other way.
Molecular target: Histone-lysine N-methyltransferase EHMT2 (Homo sapiens) (UniProt Q96KQ7)
Sequence (Q96KQ7 913-1193 limits assumed): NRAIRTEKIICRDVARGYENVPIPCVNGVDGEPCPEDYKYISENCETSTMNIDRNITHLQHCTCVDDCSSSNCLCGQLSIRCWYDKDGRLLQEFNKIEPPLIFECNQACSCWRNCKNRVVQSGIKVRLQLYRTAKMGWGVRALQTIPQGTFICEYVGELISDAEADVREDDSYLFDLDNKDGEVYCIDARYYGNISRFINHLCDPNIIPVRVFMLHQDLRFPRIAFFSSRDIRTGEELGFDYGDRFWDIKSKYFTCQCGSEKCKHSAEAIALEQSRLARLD
Test: qHTS Assay for Inhibitors of Histone Lysine Methyltransferase G9a; note: nearly all actives have a fitted effect of over 75% in size
Details: G9a H3K9 monomethylation, AlphaScreen, 2 h; series mostly up to 59 µM; activity, negative = inhibition: at the top concentration
Procedure, shortened: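 Enzyme 20 nM + cpd, 15 min RT; add b-H3K9 pep 500 nM / SAM 20 uM; 2 h RT; anti-H3K9me1 Ab 0.5 ug/mL + SA donor / anti-rabbit acceptor beads 20 ug/mL each, 10 min; AlphaScreen read.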
% is set by controls: 0 for no effect and ±100 for the full control effect; potency is the fitted concentration of half-maximal effect.

In order of falling “activity, negative = inhibition” value:
1. COC(=O)c1ccc(CNC(=O)c2ccc3oc(C(C)C)nc3c2)cc1  29.5% [at 102 µM]
2. CCNC(=S)N1CCN(CCN=CC2=C(O)CC(C)(C)CC2=O)CC1  26.3% [at 102 µM]
3. CCn1cc(C(=O)Nc2cc(C)ccc2C)c(=O)c2ccc(C)nc21  19% [at 102 µM]
4. Cn1c(SCC(=O)N2CCCCC2)nc2c(c1=O)SCC2  8.93% [at 102 µM]
5. CC1C(=O)Nc2ccc(S(=O)(=O)N3CCN(c4ccccc4F)CC3)cc2NC1=O (centres undefined)  7.91% [at 102 µM]
6. Cc1ccn(CCC(=O)N2c3ccccc3CC2C)n1 (centres undefined)  7.81% [at 102 µM]
7. CCOC(=O)c1sc(NC(=O)CSc2n[nH]c(CC)n2)nc1C  3.78% [at 102 µM]
8. Cc1nnc(SCC(=O)Nn2cnnc2)s1  2.7% [at 102 µM]
9. CCOC(=O)c1ccccc1NC(=O)CSc1nc2ccccc2c(=O)[nH]1  0.864% [at 102 µM]
10. COc1ccccc1CC(=O)NCCc1c[nH]c2ccccc12  -1.18% [at 102 µM]
11. CCn1nc(C(=O)OCC(=O)N2c3ccccc3CC2C)c2ccccc2c1=O (centres undefined)  -3.26% [at 102 µM]
12. CCCn1nc(C(=O)NNC(=O)CCOc2ccccc2OCC)c2ccccc2c1=O  -3.32% [at 102 µM]
13. CCn1cc(C(=O)OCC(=O)Nc2cccc(C)c2)c(=O)c2ccc(C)nc21  -4.25% [at 102 µM]
14. COc1ccc(S(=O)(=O)NCCc2c[nH]c3ccccc23)cc1OC  -7.41% [at 102 µM]
15. Cc1cccc(CSc2nnc(C)c(=O)n2N)c1  -12% [at 102 µM]
16. CC(C)C(=O)Nc1c(O)c2ccccc2[nH]c1=O  -23% [at 102 µM]

In the case of `CC(C)C(=O)N1CCN(CCN=CC2=C(O)CC(c3ccco3)CC2=O)CC1` (centres undefined), the Potency is reported as 50.1 µM (active).
In the case of `O=C1CC(c2ccccc2)CC(O)=C1C=NCCN1CCOCC1` (centres undefined), the Potency is reported as 12.6 µM (active).
`O=C(Nc1nnc(CCOCCOCCc2nnc(NC(=O)c3ccco3)s2)s1)c1ccco1` was tested, and the Potency was 14.1 µM (active).
`CCOC(=O)c1sc(NC(=O)CSc2nc(O)c(Cc3ccccc3)c(=O)[nH]2)nc1C` was tested, and the Potency was 50.1 µM (active).
For `Cc1nnc(SCC(=O)Nc2ccc(S(=O)(=O)Nc3ccc(Cl)nn3)cc2)s1`, the Potency was 79.4 µM (active).
With `CC(C)(C)N(CC#CCC(O)(c1ccccc1)C1CCCC1)CCO` (centres undefined) the Potency was 10 µM (active).
`CON(C)S(=O)(=O)c1ccc2c(c1)NC(=O)C1CCCN21` (centres undefined) was tested, and the Potency was 25.1 µM (active).
For `CCCC(=O)N1c2ccc(-c3csc(N)n3)cc2CC1C` (centres undefined), the Potency was 70.8 µM (active).
`COc1cccc(CNCCc2c[nH]c3ccccc23)c1OCc1ccccc1F` was tested, and the Potency was 44.7 µM (active).
For `O=C1NC(c2ccncc2)Nc2sc3c(c21)CCCC3` (centres undefined), the Potency was 28.2 µM (active).
`Cn1nnc(NC(=S)NC(=O)c2ccccc2)n1` was tested, and the Potency was 8.91 µM (active).
In the case of `CCn1cc(C(=O)N2CC=C(c3ccccc3)CC2)c(=O)c2ccc(C)nc21`, the Potency is reported as 79.4 µM (active).
In the case of `O=C1C(c2[nH]c3ccccc3c2O)=Nc2ccccc21`, the Potency is reported as 5.01 µM (active).
For `Cc1cccc(CSc2nc3c(c(=O)n2C)SCC3)c1`, the Potency was 50.1 µM (active).
In the case of `CCCS(=O)(=O)Nc1c(C(=O)O)[nH]c2ccccc12`, the Potency is reported as 39.8 µM (active).

In order of rising “activity, negative = inhibition” value:
1. COc1ccc(OC)c(-n2nnc(-c3nc(-c4cc(OC)c(OC)c(OC)c4)no3)c2C)c1  -32.2%
2. CCOC(=O)C1CCN(c2ncnc3c2c(-c2ccccc2)cn3-c2cccc(C)c2)CC1  -31.3%
3. CCN(C(=O)CSc1nnc(-c2ccc(OC(F)F)cc2)n1N)C1CCS(=O)(=O)C1 (centres undefined)  -29.8%
4. COc1ccc(OC)c(NC(=O)C2CCCN(S(=O)(=O)c3ccc4c(c3)CCCC(=O)N4)C2)c1 (centres undefined)  -27.3%
5. OC(C#CCN1CCOCC1)(c1ccccc1)C1CCCCC1 (centres undefined)  -18.1%
6. CCN(c1ccc(Cl)cc1)S(=O)(=O)c1nnc(NC(=O)c2ccco2)s1  -16.6%
7. O=C1CCCC(O)=C1C=NCCc1ccccc1  -16.2%
8. O=C(NC(=O)c1ccccc1)NC(=O)c1ccccc1  -6.69%
9. COc1ccc2c(c1)C=C(C(=O)NCc1cc(Br)ccc1OC)CO2  -5.53%
10. CN(CC#CCC(c1ccccc1)c1ccccc1)C(C)(C)C  -1.78%
11. CC(C)C12CN3CC(C(C)C)(CN(C1)C3c1ccc(OCc3ccccc3)cc1)C2=O (centres undefined)  0.192%
12. CN(Cc1ccccc1)C(=O)c1cc2c(=O)n(C)c3ccccc3c2s1  0.227%
13. O=C(Cc1c(O)c2ccccc2[nH]c1=O)NCc1ccccc1  1.62%
14. CCCCCC(=O)Nc1ccc(S(=O)(=O)Nc2ccc(Cl)nn2)cc1  2.65%
15. COc1ccc(NC(=O)CCN2CCN(CCO)CC2)cc1  7.3%
16. CCS(=O)(=O)N1CCC(n2c(C)nc3cccnc32)CC1  7.57%
17. CCCNC(=O)C1CCC(Cn2c(=O)c3sccc3n(Cc3ccccc3F)c2=O)CC1 (centres undefined)  9.39%
18. COc1cccc(C(=O)Nc2ccc(-c3cc(C(F)(F)F)nn3-c3ccccc3)cc2)c1  10.9%
19. Cc1cc2[nH]ncc2cc1NC(=S)NC(=O)c1ccccc1  12.2%
20. O=C1CC(c2cccc(Cl)c2)CC(O)=C1C=Nc1ccccc1 (centres undefined)  19.3%
21. Cc1ccc(N(CC(=O)NCC(C)c2ccccc2)S(=O)(=O)N(C)C)cc1 (centres undefined)  20%
22. CN(C)S(=O)(=O)c1ccc(N2CCCC2=O)c([N+](=O)[O-])c1  20.3%
23. CCOC(=O)c1[nH]c2ccccc2c1N=C(C)N(CC)CC  23.3%

In order of rising activity, negative = inhibition:
1. CC1(C)CC(=O)C(C=NCCN2CCN(C(=S)Nc3cccc(Cl)c3)CC2)=C(O)C1  -2.18% [at 0.501 µM]
2. NC(=O)c1ccsc1NC(=O)COC(=O)Cc1n[nH]c(=O)c2ccccc12  1.16% [at 0.501 µM]
3. COc1cc(OC)c(C(=S)N2CCCC2)cc1OC  10.9% [at 0.501 µM]
4. CCOc1ccc(S(=O)(=O)NCCC(=O)NCC(C)(C)N2CCOCC2)cc1  14% [at 0.501 µM]

In order of falling activity, negative = inhibition:
1. Cn1c(-c2ccc(F)cc2)cc2onc(-c3ccccc3Cl)c2c1=O  20.7% [at 2.33 µM]
2. CN(C)C1=NC[C@H](Cc2ccccc2)N1CCc1ccc(F)cc1  16.6% [at 2.33 µM]
3. O=C(Nc1nc(-c2ccco2)c(-c2ccco2)s1)c1ccco1  16.3% [at 2.33 µM]
4. CCOC(=O)C1CCN(C(=O)Cc2c(C(=O)O)[nH]c3ccccc23)CC1  16% [at 2.33 µM]

In order of rising activity, negative = inhibition:
1. Cc1cccc(C(=O)OC(C)C(=O)NC2CCCc3ccccc32)c1O (centres undefined)  18.2% [at 12.7 µM]
2. Cc1ccc(C(=O)Nc2ncccc2C)cc1S(=O)(=O)N1CCOCC1  22.2% [at 12.7 µM]

Source: PubChem BioAssay AID504332 (National Center for Advancing Translational Sciences (NCATS), 2011)
